Measured values published in PubChem BioAssay AID2530 (National Center for Advancing Translational Sciences (NCATS), 2010).
Records with an inconclusive call do not appear. A call without a number means that no potency is given here. Calls of active or inactive are those of the source. Calls follow the shape of the dose curve; as a rule, active = well fitted inhibition curve with a large enough effect; inconclusive = small, poorly fitted or top-dose-only effect; inactive = flat fitted curve, though single readings scatter.

target: Luciferin 4-monooxygenase (Photuris pensylvanica) (UniProt Q27757); assay: Secondary Assay for Luciferase (Kinase-Glo TM) Inhibition Counterscreen; conditions: Kinase-Glo luciferase enzyme, luminescence; series mostly up to 58.1 µM
Procedure, shortened: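 Inhibition was fitted with the Hill equation after normalizing luminescence to DMSO (basal) and 40 uM SIB 1757 (full inhibition). Kinase-Glo luciferase ran for 8 min at room temperature in imidazole buffer pH 7.2 with KCl, MgCl2 and 10 uM ATP.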
Potency is read from the fitted curve at half-maximal effect.

Row | Compound | Potency
1 | O=C(Nc1ccc(N2CCOCC2)cc1)c1cn2ccccc2n1 | 6.51 µM (active)
2 | Cc1ccc(C(=O)N2c3ccccc3CC2C)o1 (centres undefined) | 18.3 µM (active)
3 | O=[N+]([O-])c1cc2oc3c(c2c(C=NCc2ccccc2)c1O)CCCC3 | inactive
4 | CC(=O)Nc1ccc(S(=O)(=O)Nc2ccc(C)c(C)c2)cc1 | inactive
5 | COc1ccccc1NS(=O)(=O)c1ccc2c(c1)CCC(=O)N2 | inactive
6 | O=C1CCc2cc(S(=O)(=O)Nc3ccccn3)ccc2N1 | inactive
7 | O=C1c2ccccc2-c2nnc(-c3ccccc3)cc21 | 4.11 µM (active)
8 | O=C1c2ccccc2C(=O)N1Cc1ccccn1 | inactive
9 | O=C1CCc2cc(S(=O)(=O)Nc3ccccc3F)ccc2N1 | inactive
10 | Cc1ccc(NS(=O)(=O)c2ccc3c(c2)CCCC(=O)N3)cc1C | inactive
11 | COc1cc(/C=N/N2C(C)CCCC2C)cc(OC)c1O (centres undefined) | inactive
12 | COc1cccc(N2C(=O)c3ccccc3C2=O)n1 | inactive
13 | COc1cc(N2C(=O)c3ccccc3C2=O)c2ncccc2c1 | inactive
14 | O=C1CCc2cc(S(=O)(=O)Nc3ccc4ccccc4c3)ccc2N1 | inactive
15 | O=C1c2ccccc2C(=O)N1c1ncccc1O | inactive
16 | CCOC(=O)Cc1csc(NC(=S)NC(=O)c2ccc([N+](=O)[O-])cc2)n1 | inactive
17 | N/C(=N\OC(=O)c1ccccc1)c1ccccn1 | 4.61 µM (active)
18 | Cn1c2cc(S(C)=O)sc2c2cnn(Cc3cccc(O)c3)c(=O)c21 (centres undefined) | inactive
19 | Cc1ccc(NS(=O)(=O)c2cc3c(cc2-c2ccco2)NC(=O)CO3)cc1C | inactive
